HSP90 refold inh: HSP90 refolding inhibition in rabbit reticulocyte lysate | luciferase refolding luminescence, 3 h | inhibition, % at 5.6 µM | 290,000 compounds, 0.91% hits;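 active = inhibition above the screen-wide mean plus 3 SD, computed separately per campaign, cut at about 16% in these data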;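 also: 0% = DMSO wells and 100% = 60 µM geldanamycin wells; inhibitors lower the luminescence because luciferase stays unfolded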
HSF1 inhib: HSF1 inhibition; activity change, negative = inhibition, % at 7.5 µM (by protocol); AID 2098; NIH3T3-HGL HSE-luciferase, MG132-induced, luminescence 8 h; active compounds read low; 300,000 compounds, 0.77% hits;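 active = more than half of replicate wells show activity change below -50%, luminescence cut by over half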;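 also: luciferase reports HSF-1 transcriptional activity via heat shock element; 0% = median of DMSO wells and -100% = zero luminescence signal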
HSF1 activator: increases HSF-1 driven luciferase reporter signal; NIH3T3-HGL HSF-1 luciferase reporter, MG132, 8 h; 100% = twice DMSO control signal; activation, % at 9 µM; 300,000 compounds, 1.7% hits;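 active = mean replicate activation of at least 50% with a set share of replicates each reaching 50%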;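 also: 0% = median of the neutral control wells and 100% = twice that signal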
ARNT-TACC3 inh: disruptors of human ARNT/TACC3 interaction; AlphaScreen His-ARNT PAS-B/GST-TACC3 binding, luminescence; TACC3 fragment carries E629A point mutation; inhibition, % at 9.99 µM; 390,000 compounds, 0.66% hits; AID 623870;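 active = mean inhibition of replicates at least 50% and at least half of replicates each reaching 50%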;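 also: 0% = complete ARNT plus TACC3 wells and 100% = ARNT alone without TACC3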
HIF activator: HIF pathway transcriptional activation; U2OS HRE-luciferase reporter, luminescence; normalized: DMSO 0%, desferrioxamine 100%; activation, % at 7.5 µM (by protocol); 300,000 compounds, 0.32% hits;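 active = mean activation of at least 10% of the iron chelator positive control signal, with at least half of replicates also reaching 10%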
* hit, by the source's call. Rows were chosen to be rich in hits. Some 3.1% of all compounds tested hit in one or more screens of this group.

For O=C(C[C@@H]1CC[C@H]2[C@@H](COC[C@H](O)CN2Cc2ccc(Oc3ccccc3)cc2)O1)Nc1nccs1 the results were ARNT-TACC3 inh 1.7.
For COCCN(CCOC)c1nc(-c2ccc(C)cc2)nc2ccccc12 the results were HSP90 refold inh 0.7, HSF1 inhib 105.8, HSF1 activator 192.8*, ARNT-TACC3 inh -11.2 and HIF activator 1.3.
Screening C[C@@H]1CCCCO[C@@H](CN(C)CC2CCCCC2)[C@@H](C)CN([C@H](C)CO)C(=O)c2cc(NC(=O)NC3CCCCC3)ccc2O1 returned ARNT-TACC3 inh -2.7.
`Nc1ccccc1N=Cc1ccc(-c2cccc(Cl)c2)o1` gave HSP90 refold inh 0.4, HSF1 inhib 25.8, HSF1 activator 54.5*, ARNT-TACC3 inh 5.9 and HIF activator 1.8.
For CCCCOC(=O)c1ccc(NC(=O)c2ccoc2C)cc1 the results were HSP90 refold inh -1.8, HSF1 inhib 25.3, HSF1 activator 39.4, ARNT-TACC3 inh -8.7 and HIF activator 1.2.
Screening CCOC(=O)c1c(NC(=O)CSc2nc3cc(Cl)ccc3c(=O)n2Cc2ccco2)sc(C(=O)N(C)C)c1C returned HSP90 refold inh 0.5, HSF1 inhib 117.0, HSF1 activator 145.5*, ARNT-TACC3 inh -2.3 and HIF activator -0.4.
For C[C@@H]1CN([C@H](C)CO)C(=O)c2cccc(NS(=O)(=O)c3cccs3)c2O[C@@H]1CN(C)Cc1ccc(-c2ccccc2)cc1 the results were ARNT-TACC3 inh 3.6.
Screening Cc1ccc(N2CC(=O)Nc3c(sc4nc(C)cc(C)c34)C2=O)cc1 returned HSP90 refold inh -2.5, HSF1 inhib 1.5, HSF1 activator 2.1, ARNT-TACC3 inh -5.7 and HIF activator 26.2*.
`OC[C@H]1[C@@H](c2ccc(C#CC3CC3)cc2)[C@@H]2CN(CCC(F)(F)F)CCCCN12` gave ARNT-TACC3 inh 26.0.
Screening CCN(C(=O)CSc1nc2cc(C(=O)OC)ccc2c(=O)n1Cc1ccco1)c1cccc(C)c1 returned HSP90 refold inh 1.9, HSF1 inhib 100.7, HSF1 activator 143.1* and HIF activator -0.1.
`C=C1CCC[C@]2(C)C[C@H]3OC(=O)C(CNCCN(CC)CC)[C@H]3CC12` (stereo not given in full) gave HSP90 refold inh 7.1, HSF1 inhib 11.4, HSF1 activator 61.0*, ARNT-TACC3 inh -10.1 and HIF activator -29.8.
Screening COc1cc(/C=N/NC(=O)C2=NNC(=O)C2C)ccc1O (stereo not given) returned HSP90 refold inh -1.8, HSF1 inhib -5.8, HSF1 activator -3.9, ARNT-TACC3 inh 2.2 and HIF activator 0.1.
CCCC#Cc1ccc2c(c1)O[C@@H](CN(C)C(=O)Nc1ccccc1F)[C@H](C)CN([C@H](C)CO)S2(=O)=O was read as ARNT-TACC3 inh -3.7.
Screening CCN(CC)c1ccc(/C=N/NC(=O)c2cccc(S(=O)(=O)N3CCOCC3)c2)c(O)c1 returned HSP90 refold inh -5.0, HSF1 inhib -5.4, HSF1 activator -4.4, ARNT-TACC3 inh -3.2 and HIF activator 101.9*.
`Cc1ccccc1CN(C)C[C@H]1OCc2cn(nn2)CCCC(=O)N([C@H](C)CO)C[C@H]1C` gave ARNT-TACC3 inh 4.9.
For COc1cc(/C=N/NC(=O)c2cccc([N+](=O)[O-])c2)ccc1OCc1ccc(C)cc1 the results were HSP90 refold inh -0.9, HSF1 inhib 46.3, HSF1 activator 68.4*, ARNT-TACC3 inh -2.4 and HIF activator 2.5.
For CCn1cc(S(=O)(=O)Nc2ccc3c(c2)OCCO3)cn1 the results were HSP90 refold inh 15.9, HSF1 inhib -80.5*, HSF1 activator -82.9, ARNT-TACC3 inh -4.4 and HIF activator -0.9.
`CC1=C(C(=O)Nc2ccccn2)C(c2ccc(Cl)cc2)NC(=S)N1` (stereo not given) gave HSP90 refold inh -6.1, HSF1 inhib 25.0, HSF1 activator 63.9*, ARNT-TACC3 inh -7.5 and HIF activator 1.3.
NNC(=O)CNC(=O)CNS(=O)(=O)c1ccccc1 was read as HSP90 refold inh -1.3, HSF1 inhib -77.8*, HSF1 activator -83.3, ARNT-TACC3 inh 1.8 and HIF activator -0.7.
For CC(C)CNc1nnnc2c1sc1nc(N3CCOCC3)c3c(c12)CCCC3 the results were HSP90 refold inh -0.7, HSF1 inhib -6.2, HSF1 activator 15.0, ARNT-TACC3 inh -12.2 and HIF activator -0.4.
`COc1ccc(Br)cc1CN1CCN(Cc2c[nH]c3ccccc23)CC1` gave HSP90 refold inh -0.6, HSF1 inhib 9.7, HSF1 activator 55.0*, ARNT-TACC3 inh 12.4 and HIF activator -0.8.
`O=C(C[C@@H]1CC[C@H](NC(=O)C2CC2)[C@@H](CO)O1)NCC1CC1` gave ARNT-TACC3 inh 4.9.
Screening C[C@H](CO)N1C[C@H](C)[C@H](CN(C)Cc2cccnc2)OCc2cnnn2CCCC1=O returned ARNT-TACC3 inh -7.6.
Screening CO[C@H]1CN(C)C(=O)c2cc(NC(=O)c3ccc(F)cc3)ccc2OC[C@H](C)NC[C@H]1C returned ARNT-TACC3 inh -6.0.
Screening CCNC(=O)C[C@@H]1CC[C@H]2[C@@H](COC[C@H](O)CN2C(=O)CC)O1 returned ARNT-TACC3 inh 12.4.
`S=c1[nH]nc(-c2ccccc2)n1CC1CCCO1` (stereo not given) gave HSP90 refold inh 2.7, HSF1 inhib 4.0, HSF1 activator 5.7, ARNT-TACC3 inh 1.7 and HIF activator -0.6.
For CCCOC(=O)c1ccc(NC(=O)c2ccoc2C)cc1 the results were HSP90 refold inh -4.3, HSF1 inhib 33.3, HSF1 activator 56.2*, ARNT-TACC3 inh -9.2 and HIF activator 1.7.
For CCOC(=O)c1c(C(C)(C)C)oc2ccc(O)cc12 the results were HSP90 refold inh -2.3 and ARNT-TACC3 inh 13.3.
CCNC(=S)NNC(=O)c1cc(-c2cccc(OC)c2)nc2ccccc12 was read as HSP90 refold inh -0.8, HSF1 inhib 4.1, HSF1 activator -7.1, ARNT-TACC3 inh -0.4 and HIF activator 1.4.
`Cc1ccc(NC2=NC3(CCCC3)N=C(N)N2)c(C)c1` gave HSP90 refold inh 3.3, HSF1 inhib 66.1, HSF1 activator 82.6*, ARNT-TACC3 inh 0.2 and HIF activator 0.3.
For O=S(=O)(c1ccc(Cl)s1)N1CCCc2cccc(O)c21 the results were HSP90 refold inh 0.6, HSF1 inhib 69.7, HSF1 activator 116.0*, ARNT-TACC3 inh 3.9 and HIF activator 4.6.
For C[C@@H]1CN([C@@H](C)CO)C(=O)c2cc(NC(=O)Nc3ccc(F)cc3)ccc2O[C@@H](C)CCCCO[C@@H]1CN(C)Cc1ccc2c(c1)OCO2 the results were ARNT-TACC3 inh -3.9.
`COc1ccc(C(=O)CN2C(=O)c3ccccc3S2(=O)=O)cc1` gave HSP90 refold inh 11.6, HSF1 inhib -64.8*, HSF1 activator -68.1 and HIF activator -4.5.

Assay outcomes (PubChem BioAssay)
